# Assay results from PubChem BioAssay (NCI).
# The panel holds about 83,000 compounds, 20% with a hit somewhere; the sample as a whole holds those more often.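 Growth was measured after 48 h exposure to one concentration of compound in 96-well plates. Values under 10 count as active.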 The source made the active and inactive calls.
# Tested on: MDA-MB-468 breast
# Experiment: NCI-60 one-dose screen, 48 h (100 = growth as untreated, 0 = no growth, -100 = all killed)
# Conditions: 10 µM unless noted
row,SMILES,growth
1,Cc1ccc(C2=NN(c3ccc(S(C)(=O)=O)cc3)C(=O)CC2)cc1,23.9% (inactive)
2,CN1CCN(S(=O)(=O)O[C@@H]2C(=O)N(c3cc4c5ccccc5ccc4c4ccccc34)[C@H]2c2ccc(F)cn2)CC1,90.8% (inactive)
3,CCOC(=O)c1cc(C(=O)c2cc(OC)c(OC)c(OC)c2)n2ncc3ccccc3c12,66% (inactive)
4,O=C1/C(=C/C(Cl)=C/c2ccccc2)SC(=S)N1CCc1ccc(O)cc1,-36.2% (active)
5,CC(=O)c1c(C)c2cnc(Nc3ccc(N4CCNCC4)cn3)nc2n(C2CCCC2)c1=O,26.9% (inactive)
6,COC(=O)c1c(C)[nH]c(/C=C2\N=C(c3ccc[nH]3)C=C2OC)c1C,-69.4% (active)
7,COc1cc(C2=NN(c3ccc(S(N)(=O)=O)cc3)C(c3ccc(Cl)cc3)C2)cc(OC)c1OC (stereo not given),38.3% (inactive)
8,CC(=O)N/C(=C1/OC(C(O)C(O)C(O)CO)CN1C)[P+](c1ccccc1)(c1ccccc1)c1ccccc1 (stereo not given),106% (inactive)
9,COc1ccc(CC(C)=C(c2ccc(OCCN3CCCCCC3)cc2)c2ccc(OCCN3CCCCCC3)cc2)cc1,-81.2% (active)
10,COc1ccc2c(c1)C(=O)c1c-2c(OCCN(C)C)nc2ccccc12,44.8% (inactive)
11,CN(C)CCCNc1c2ccc(Cl)cc2nc2c1oc1ccc(Cl)cc12,36.4% (inactive)
12,COc1ccc2c(c1)C=CC1(O2)Oc2ccc(OC)cc2C=C1C (stereo not given),47.3% (inactive)
13,O=S(=O)(NCCNc1nccc(-c2c(-c3cccc(F)c3)nc3occn23)n1)c1ccc(Br)cc1,67.7% (inactive)
14,Fc1cc(F)cc(NNC(=S)c2ccccc2)c1,43.5% (inactive)
15,Clc1cc(Cl)cc(N2N=C(c3cccc(Nc4ccncc4)c3)CC2c2ccc(Br)cc2)c1 (stereo not given),44.9% (inactive)
16,CC(C)CCOC(=O)c1ccccc1,115% (inactive)
17,O=S(c1ccccc1)c1ccc2nnnn2n1 (stereo not given),112% (inactive)
18,Clc1ccc(CN2COc3c(ccc4cccnc34)C2)cc1Cl,-71.9% (active)
19,CCN1CCN(C(=O)[C@]23CC[C@@H](C)[C@H](C)[C@@H]2C2=CC[C@@H]4[C@@]5(C)CCC(=O)C(C)(C)[C@@H]5CC[C@@]4(C)[C@]2(C)CC3)CC1,-7.11% (active)
20,COc1ccc(C(=O)c2sc3nc(-c4cccs4)ccc3c2N)cc1OC,8.13% (active)

row,SMILES,growth
1,O=C(NNc1cnccn1)c1nc2cc(F)ccc2n2cccc12,-21.7% (active)
2,COc1cc(CNC(=O)CCCC/C=C/C(C)C)ccc1OCc1cn(-c2ccc(C(F)(F)F)cc2)nn1,84.8% (inactive)
3,N#CSCc1ccc(Cl)c(CSC#N)c1,51.5% (inactive)
4,CN1C(=O)N(C)C2NC(N/N=C/c3ccccc3)=NC21 (stereo not given),95.9% (inactive)
5,CCn1cc(C2=C(c3cn(C)c4ncccc34)C(=O)NC2=O)c2cccnc21,37.2% (inactive)
6,O=C(O)c1ccccc1C(=O)c1cccc2c(F)cccc12,104% (inactive)
7,CC(C)(C)c1cc(-n2c(-c3ccc(Cl)cc3)nc3cc(C(=O)Nc4ccc(Cl)cc4)ccc32)n[nH]1,51.7% (inactive)
8,CNC(=O)c1cc(Oc2ccc3nc(NC(=O)Nc4ccc(N5CCC(N(C)C)CC5)cc4)sc3c2)ccn1,76.3% (inactive)
9,COc1ccc(Cn2cc3c(c2-c2ccccc2)CCCc2cnoc2-3)cc1[N+](=O)[O-],40.4% (inactive)
10,COc1ccc(C(=O)n2nc(CC(=O)NCc3ccccc3)nc2N)cc1,105% (inactive)
11,COc1ccc(C(=O)/C(=N/Nc2ccccc2)c2ccc(OC)cc2)cc1,106% (inactive)
12,Clc1ccc(-c2cc(-c3ccccc3)nc(N3CCN(CCCNc4ccnc5cc(Cl)ccc45)CC3)n2)cc1,-34% (active)
13,N#C/C(C(=O)c1ccccc1)=C1/C(=O)Nc2ccc(F)cc21,106% (inactive)
14,Cn1ccnc1C(=O)/C=C/c1ccc(CC(=O)Nc2ccc(Br)cc2)cc1,0.947% (active)
15,N#C/C(=C\c1ccc([N+](=O)[O-])s1)c1nc2cc(Cl)ccc2s1,93.7% (inactive)
16,O=C(O)C1CSC(c2ccccc2)N1 (stereo not given),96.7% (inactive)
17,COc1ccc(/C=C2\Cc3c(Br)cccc3C2=O)c(OC)c1,49.6% (inactive)
18,CCCCCc1ccc(C)cc1OC(=O)CCl,110% (inactive)
19,O=C(NC1CCCC1)c1ccc(N2CCC(NCc3cccc(C(F)(F)F)c3)CC2)cc1,77.7% (inactive)
20,C=CCCCOC1[C@H](OCc2ccccc2)C(OCc2ccccc2)C(OC)O[C@@H]1CNC(=O)c1cccc(I)c1 (stereo not given in full),24.8% (inactive)
